The list is not random: actives were taken first. Their share in the collection is about 2.4%.
D2 ag-1: HTS Assay for Allosteric Agonists of the Human D2 Dopamine Receptor: Primary Screen for Agonists. HEK293 T-REx D2 cells, calcium flux agonist mode. activation, % at 2 µM. hit rate 0.53% among 340,000. AID 485358, 2010;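 active = activation over 3 SD above normal in the single-dose calcium agonist read, cut at about 30% in these data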; also: 0% is about no effect
Target sequence (P14416 whole entry, looked up): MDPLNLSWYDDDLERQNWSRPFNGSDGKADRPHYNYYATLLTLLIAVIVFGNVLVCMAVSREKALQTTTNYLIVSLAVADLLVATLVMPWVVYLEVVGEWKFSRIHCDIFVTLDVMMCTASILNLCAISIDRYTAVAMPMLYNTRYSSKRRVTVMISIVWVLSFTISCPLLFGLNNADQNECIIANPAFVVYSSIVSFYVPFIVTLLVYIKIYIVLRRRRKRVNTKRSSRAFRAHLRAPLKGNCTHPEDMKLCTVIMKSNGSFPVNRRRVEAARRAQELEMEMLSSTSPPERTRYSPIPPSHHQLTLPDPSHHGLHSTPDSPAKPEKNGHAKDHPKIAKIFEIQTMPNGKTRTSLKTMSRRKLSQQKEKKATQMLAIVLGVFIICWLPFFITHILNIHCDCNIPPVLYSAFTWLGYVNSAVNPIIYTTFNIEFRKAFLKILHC
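Agonism scored from kinetic calcium signal (1 read/sec, 180 s) following compound pin transfer, after a 10 s baseline. Cells: HEK293 Trex line expressing inducible D2 receptor coupled to calcium, dye-loaded after overnight culture at 30 C.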
D2 ag-2: Beta-Arrestin HTS for Positive Allosteric Modulators of the Human D2 Dopamine Receptor: Agonists; D(2) dopamine receptor (Homo sapiens), P14416; hit rate 0.084% among 360,000; DiscoveRx PathHunter D2 beta-arrestin, luminescence, 90 min; 100% = 57 uM dopamine signal; activation, % (test concentration not listed); in the data active = activation above about 40%; inconclusive = between about 15% and that limit
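Agonist mode: compounds alone added to overnight-plated D2 PathHunter cells for 90 min at 37 C, with 57 uM final dopamine (EC100) defining full response. Beta-arrestin recruitment detected by chemiluminescent reagent, read after 1 h at ambient temperature.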
D2 antagonist: HTS Assay for Allosteric Antagonists of the Human D2 Dopamine Receptor: Primary Screen for Antagonists | inhibition, % at 10 µM | hit rate 2% among 340,000 | D(2) dopamine receptor (Homo sapiens), P14416 | AID 485344, 2010 | HEK293 TREx D2 cells, calcium flux, dopamine EC80; in the data active = inhibition above about 30%; inactive = below that, where a call was filed; also: 0% is about no effect
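In this primary screen, negative modulation is detected by tracking calcium flux after an EC80 dopamine challenge in inducible HEK293 T-REx D2 cells preexposed to test compound for 180 s.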
D2 PAM-1: Beta-Arrestin HTS for Positive Allosteric Modulators of the Human D2 Dopamine Receptor: Potentiators | D(2) dopamine receptor (Homo sapiens), P14416 | potentiation, % (no concentration beside the values) | hit rate 0.23% among 360,000 | DiscoveRx D2 beta-arrestin cells, luminescence, 90 min; 100% = 57 uM dopamine signal; in the data active = potentiation above about 50%; inconclusive = mostly about 30% to 49%
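PathHunter beta-arrestin assay in DiscoveRx D2 cells. Compounds were added with an EC20 of dopamine (50 nM final) for 90 min at 37 deg C. Luminescence was read 1 h after detection reagent, with 57 uM dopamine as the EC100 control.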
D2 PAM-2: HTS Assay for Positive Allosteric Modulators of the Human D2 Dopamine Receptor: Primary Screen for Potentiators. D(2) dopamine receptor (Homo sapiens), P14416. HEK293 T-REx D2, calcium flux, EC20 dopamine potentiation. potentiation, % at 10 µM. hit rate 0.34% among 340,000. AID 485347, 2010;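 active = potentiation over 3 SD above the plate norm, cut at about 30% in these data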; also: 0% is about no effect
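Potentiation of an EC20 dopamine calcium response measured kinetically over 180 s, after a preceding 180 s compound-only read flagging agonists. Cells: inducible Hek293 Trex D2 line, 4000/well, cultured overnight at 30 C before dye loading.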
Starred values were filed as active, the others as inactive; ? = inconclusive; · = no result given.

SMILES	D2 ag-1	D2 ag-2	D2 antagonist	D2 PAM-1	D2 PAM-2
COc1ccccc1/C=C/CN1CCC(n2nccc2NC(=O)CCc2ccccc2)CC1	0	-6	35*	-13	0
O=C(/C=C/c1cccc([N+](=O)[O-])c1)OC1CCCCC1=O (centres undefined)	2	-5	31*	-4	1
COc1ccc(CCNC(=O)c2cn(C)c3ccc(S(=O)(=O)N4CCOCC4)cc3c2=O)cc1OC	-3	1	40*	-3	6
O=C(CSc1nnc(-c2ccccc2)o1)c1ccc2c(c1)OCCO2	0	0	3	-5	6
Cc1cc(Br)ccc1OCCOCCN1CCCC1	0	-1	43*	-86	-15
Cc1ccnc(NS(=O)(=O)c2ccc(NC(=O)c3cc(=O)c4ccc(C)c(C)c4o3)cc2)n1	2	·	·	·	-3
CC1CCC(NC(=O)c2cc3c(s2)CS(=O)(=O)C3)CC1 (centres undefined)	1	-2	41*	-10	11
O=C(NC1CCCC1)C(c1ccc(Cl)cc1)N1CCOCC1 (centres undefined)	-1	-6	32*	-6	-3
OC(CN1CCN(c2ccccn2)CC1)Cn1c2ccc(Cl)cc2c2cc(Cl)ccc21 (centres undefined)	9	-6	-3	-1	3
O=C1COc2ccc(C(=O)COC(=O)c3ccc([N+](=O)[O-])cc3Cl)cc2N1	1	?	3	51*	-13
COc1ccc(C(C)(C)C)cc1NC(=O)CCc1c(C)noc1C	-1	-4	63*	-5	9
CNC(=O)c1ccc2nc(Cc3ccccc3)oc2c1	-1	·	·	·	0
CCOc1cc(N2CCOCC2)c(OCC)cc1NC(=O)CSc1cccc[n+]1[O-]	·	2	·	57*	·
CCC(Oc1ccccc1)C(=O)Nc1ccccc1C(=O)N1CCCCC1 (centres undefined)	0	-2	-13	69*	-14
Brc1ccc(-c2cn3nc4c(nc3n2)CCCC4)cc1	0	-1	8	-10	-7
CCCC(CCC)c1nc2ccncc2[nH]1	0	3	-5	-1	36*
CCN(C(=O)Cn1ncc2c(=O)oc3ccccc3c21)c1ccccc1F	0	·	·	·	3
COc1ccc(C2CCCN2C(=O)c2cccs2)cc1 (centres undefined)	0	-5	78*	-8	-14
CC1=CC(C)(C)N(C(=O)CN2C(=O)CCC2=O)c2ccc(C)cc21	-1	-2	30*	-2	11
CCS(=O)(=O)N1CCN(Cc2c[nH]c3ccccc23)CC1	3	1	-35	-2	-19
O=C(CNCc1cccs1)NC12CC3CC(CC(C3)C1)C2	30	14	6	9	-15
CC1CCCN(CCCOc2ccc(Br)cc2Cl)C1 (centres undefined)	0	-6	36*	-11	-22
NS(=O)(=O)c1ccc(CNC(=O)CCSCCC(=O)NCc2ccc(S(N)(=O)=O)cc2)cc1	-2	-2	33*	-7	0
CCOC(=O)c1cc(-c2ccccc2)n[nH]1	-1	-1	-15	2	-1
COc1ccc(CC(C)N2CCN(c3ccccc3OC)CC2)cc1OC (centres undefined)	22	-2	89*	-16	-25
SMILES	D2 ag-1	D2 ag-2	D2 antagonist	D2 PAM-1	D2 PAM-2
CCOC(=O)c1c(C)[nH]c(C)c1C(=O)COC(=O)c1ccc(S(=O)(=O)C(F)F)cc1	0	0	39*	8	14
CCCCNc1ccc2c3c(cccc13)C(=O)N(CCCC)C2=O	185*	6	81*	-4	-28
COc1ccc(NC(=O)c2cc3c(=O)n(Cc4ccco4)ccc3nc2C)cc1	0	·	·	·	-15
CCN(CC)CCOC(=O)c1cccc(Br)c1	0	-3	4	-22	-8
Fc1ccc(-n2cc(-c3ccccc3)c3c(N4CCOCC4)ncnc32)cc1	1	?	-2	20	13
CCCc1nn2c(=O)cc(COC(=O)C3CCCCC3)nc2s1	0	·	·	·	21
CN1CCN(c2nc3c(c(=O)n(C)c(=O)n3C)n2Cc2ccc(Cl)cc2)CC1	0	-1	-6	-5	-6
COc1ccc(-c2cc(C(=O)Nc3ccccc3SC)no2)cc1	·	-2	·	-1	·
NC(=O)C1(N2CCCCC2)CCN(C(=O)Nc2ccc(F)cc2)CC1	0	·	·	·	3
COc1ccc(CNC(=O)CN(C(=O)c2snc(C(N)=O)c2N)c2ccc(F)cc2)cc1	0	-2	-19	-5	15
Cc1ccc(C(=O)NC(=S)Nc2cccnc2Cl)cc1	-2	-7	-7	-16	40*
CC(CNC(=O)c1ccc2c(c1)nc1n2CCCCC1)c1ccccc1 (centres undefined)	0	·	·	·	-5
COc1cc(N)c(Cl)cc1C(=O)N[C@@H]1CCN(CCCOc2ccc(F)cc2)C[C@@H]1OC	1	·	77*	·	-24
COc1ccccc1CNC(=O)C1=C(C)C(=O)OC12CCC(C)CC2 (centres undefined)	0	-3	47*	-1	0
CCOC(=O)N1CCC(c2cc(=O)n3[nH]cc(C(=O)OC)c3n2)CC1	0	-4	-21	-11	8
COc1ccccc1C(=O)O/N=C(/c1ccncc1)c1ccc([N+](=O)[O-])cc1	1	?	-8	100*	4
CNS(=O)(=O)c1cn(CC(=O)N2CCN(c3cc(C)ccc3C)CC2)cc1S(=O)(=O)NC	-1	·	·	·	-5
COc1ccc(Cn2c(O)c(C=Nc3ccccc3C(=O)O)c3ccccc3c2=O)cc1	0	5	32*	5	4
Cc1ccc(-c2c3c(=O)n(C)c(=O)n(C)c3c3c(C)nc4ccccc4n23)cc1	1	·	·	·	1
S=c1[nH]nc(COc2ccccc2)n1/N=C/c1ccccc1Br	-1	-1	38*	-11	-2
COC(=O)CSc1nc2ccccc2nc1SCC(=O)OC	1	0	-7	-12	31*
O=C(COc1ccc(Br)cc1)NCC1COc2ccccc2O1 (centres undefined)	0	2	33*	-24	-24

Screens: PubChem BioAssay, National Center for Advancing Translational Sciences (NCATS)
